Data taken from PubChem BioAssay (NCATS).
Values without a mark were called inactive. Records with an inconclusive call do not appear. Where a call stands in place of a potency, no number is given. Activity calls are given as the source filed them. Unless noted, calls come from the whole dose curve; as a rule, active = well fitted curve in the direction sought with a large enough effect; inconclusive = small, poorly fitted or top-dose-only effect, or another doubt; inactive = no such curve, though single readings can be large; an effect the other way counts as inactive or inconclusive.

Experiments:
[1] = biological target: Cytochrome P450 3A4 (Homo sapiens) (UniProt P08684); test: qHTS for inhibitors of CYP3A4 against the NCATS DSHEA and TCM libraries (AID 1919971);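 note: inhibition lowers luminescence from luciferin made by CYP3A4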
Chain of Cytochrome P450 3A4 (Homo sapiens) (P08684 whole entry, looked up): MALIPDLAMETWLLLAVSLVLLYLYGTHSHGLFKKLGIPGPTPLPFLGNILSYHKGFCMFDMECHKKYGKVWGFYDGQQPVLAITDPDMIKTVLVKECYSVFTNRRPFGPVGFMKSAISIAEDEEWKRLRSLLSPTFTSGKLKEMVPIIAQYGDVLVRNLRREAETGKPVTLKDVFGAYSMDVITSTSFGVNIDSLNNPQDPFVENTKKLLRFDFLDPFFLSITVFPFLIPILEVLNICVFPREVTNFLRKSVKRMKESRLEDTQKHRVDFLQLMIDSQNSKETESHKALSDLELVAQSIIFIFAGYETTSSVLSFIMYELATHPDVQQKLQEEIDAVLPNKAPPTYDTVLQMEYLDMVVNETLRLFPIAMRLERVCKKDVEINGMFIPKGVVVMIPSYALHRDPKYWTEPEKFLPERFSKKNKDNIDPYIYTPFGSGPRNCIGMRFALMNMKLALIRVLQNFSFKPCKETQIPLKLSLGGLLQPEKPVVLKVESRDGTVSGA
In short: (§1)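 Substances were tested against enzyme with a pro-luciferin substrate; minus-enzyme wells served as background. After NADPH-initiated oxidation (30-45 min, RT), light was generated with P450-Glo reagent.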

[2] = biological target: Cytochrome P450 2C9 (Homo sapiens) (UniProt P11712); test: qHTS for inhibitors of CYP2C9 against the NCATS DSHEA and TCM libraries (AID 1919973);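 note: luminogenic pro-luciferin CYP2C9 substrate turned into luciferin with NADPH regeneration; series mostly up to about 34 µM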
Chain of Cytochrome P450 2C9 (Homo sapiens) (P11712 whole entry, looked up): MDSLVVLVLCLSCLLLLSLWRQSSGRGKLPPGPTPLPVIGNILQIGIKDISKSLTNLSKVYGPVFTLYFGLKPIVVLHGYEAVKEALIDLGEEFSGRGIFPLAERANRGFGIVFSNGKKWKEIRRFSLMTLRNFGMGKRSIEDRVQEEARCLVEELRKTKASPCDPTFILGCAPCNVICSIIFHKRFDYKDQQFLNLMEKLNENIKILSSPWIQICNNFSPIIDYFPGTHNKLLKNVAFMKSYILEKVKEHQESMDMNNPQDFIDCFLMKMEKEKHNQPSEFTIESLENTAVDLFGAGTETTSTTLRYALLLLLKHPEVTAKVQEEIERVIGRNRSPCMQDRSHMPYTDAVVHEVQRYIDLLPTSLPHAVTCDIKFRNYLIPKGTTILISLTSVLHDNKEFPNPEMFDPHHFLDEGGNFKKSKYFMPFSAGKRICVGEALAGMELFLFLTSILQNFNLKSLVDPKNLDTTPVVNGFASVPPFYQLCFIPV
In short: as §1

[3] = biological target: Cytochrome P450 2C19 (Homo sapiens) (UniProt P33261); test: qHTS for inhibitors of CYP2C19 against the NCATS DSHEA and TCM libraries (AID 1919974);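 note: luminescence from luciferin released by CYP2C19 oxidation of a pro-luciferin substrate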; note: potency is the fitted concentration of half-maximal effect
Chain of Cytochrome P450 2C19 (Homo sapiens) (P33261 whole entry, looked up): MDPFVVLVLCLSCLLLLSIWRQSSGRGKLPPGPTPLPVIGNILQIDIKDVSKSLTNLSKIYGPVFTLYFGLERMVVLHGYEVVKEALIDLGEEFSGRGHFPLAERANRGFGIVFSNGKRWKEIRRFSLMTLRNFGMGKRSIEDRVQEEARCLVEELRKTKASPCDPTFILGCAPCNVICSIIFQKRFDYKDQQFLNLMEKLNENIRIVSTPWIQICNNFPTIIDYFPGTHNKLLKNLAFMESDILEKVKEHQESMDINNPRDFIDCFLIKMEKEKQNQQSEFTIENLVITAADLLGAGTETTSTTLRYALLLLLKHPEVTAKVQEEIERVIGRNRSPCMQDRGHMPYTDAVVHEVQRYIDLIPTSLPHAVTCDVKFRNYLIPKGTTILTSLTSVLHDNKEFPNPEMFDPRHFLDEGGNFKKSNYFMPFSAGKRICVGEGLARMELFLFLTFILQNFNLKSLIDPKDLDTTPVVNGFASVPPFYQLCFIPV
In short: as §1

[4] = biological target: Cytochrome P450 1A2 (Homo sapiens) (UniProt P05177); test: qHTS for inhibitors of CYPIA2 against the NCATS DSHEA and TCM libraries (AID 1919976); note: series mostly up to about 37 µM
Chain of Cytochrome P450 1A2 (Homo sapiens) (P05177 whole entry, looked up): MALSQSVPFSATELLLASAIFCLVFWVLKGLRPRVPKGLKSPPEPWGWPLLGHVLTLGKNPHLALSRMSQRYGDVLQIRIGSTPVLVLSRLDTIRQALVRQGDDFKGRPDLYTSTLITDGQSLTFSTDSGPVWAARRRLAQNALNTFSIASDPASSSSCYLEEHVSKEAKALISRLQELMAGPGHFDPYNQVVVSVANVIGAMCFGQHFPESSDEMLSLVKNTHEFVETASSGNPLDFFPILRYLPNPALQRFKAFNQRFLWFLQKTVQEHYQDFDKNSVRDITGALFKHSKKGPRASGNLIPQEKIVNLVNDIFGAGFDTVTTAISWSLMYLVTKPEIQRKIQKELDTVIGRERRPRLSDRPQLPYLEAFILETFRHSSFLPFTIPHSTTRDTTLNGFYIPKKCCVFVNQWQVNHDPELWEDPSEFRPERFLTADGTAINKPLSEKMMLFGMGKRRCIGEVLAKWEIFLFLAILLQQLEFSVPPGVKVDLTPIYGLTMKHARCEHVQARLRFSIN
In short: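 Luminescence read-out: pro-luciferin converted to D-luciferin by CYP1A2, detected with P450-Glo reagent after 30 min RT. Enzyme plus substrate got compounds for 15 min RT; NADPH regeneration solution (final 1x) started a 30-45 min reaction, light-protected.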

[5] = biological target: Cytochrome P450 3A4 (Homo sapiens) (UniProt P08684); test: qHTS Assay for Inhibitors and Substrates of Cytochrome P450 3A4 (AID 884); note: potency is the fitted concentration of half-maximal effect; nearly all actives have a fitted effect of over 50% in size
In short: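 Luminescent readout of luciferin produced by CYP3A4 (20 nM) dealkylation of Luciferin-PPXE, 25 uM (its KM). NADPH-driven reaction ran 60 min at RT after 10 min compound preincubation; data scaled to 57 uM ketoconazole as 100% inhibition.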

[6] = biological target: Cytochrome P450 3A4 (Homo sapiens) (UniProt P08684); test: qHTS Assay for Activators of Cytochrome P450 3A4 (AID 885); note: nearly all actives have a fitted effect of over 65% in size
In short: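 CYP3A4 activity: Luciferin-PPXE O-dealkylation, 25uM substrate, 200mM KPO4, RT throughout. Read-out is luciferase luminescence; higher values reflect activation.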

[7] = biological target: Cytochrome P450 2C19 (Homo sapiens) (UniProt P33261); test: qHTS Assay for Inhibitors and Substrates of Cytochrome P450 2C19 (AID 899); note: potency is the fitted concentration of half-maximal effect; nearly all actives have a fitted effect of over 60% in size
In short: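 5nM enzyme + 10uM Luciferin-H EGE (=KM), 50mM KPO4; cpd pin-transferred, 10 min 37C; NADPH regen, 60 min 37C; stopped w/ luciferin detection reagent, 20 min; luminescence. Normalized to 57uM ketoconazole (AC100).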

[8] = biological target: Dual specificity protein kinase CLK4 (Homo sapiens) (UniProt Q9HAZ1); test: qHTS Assay for Inhibitors of CDC-like Kinase 4 (ADP-Glo Assay) (AID 1771); note: nearly all actives have a fitted effect of over 70% in size; note: potency is the fitted concentration of half-maximal effect
Chain of Dual specificity protein kinase CLK4 (Homo sapiens) (Q9HAZ1 whole entry, looked up): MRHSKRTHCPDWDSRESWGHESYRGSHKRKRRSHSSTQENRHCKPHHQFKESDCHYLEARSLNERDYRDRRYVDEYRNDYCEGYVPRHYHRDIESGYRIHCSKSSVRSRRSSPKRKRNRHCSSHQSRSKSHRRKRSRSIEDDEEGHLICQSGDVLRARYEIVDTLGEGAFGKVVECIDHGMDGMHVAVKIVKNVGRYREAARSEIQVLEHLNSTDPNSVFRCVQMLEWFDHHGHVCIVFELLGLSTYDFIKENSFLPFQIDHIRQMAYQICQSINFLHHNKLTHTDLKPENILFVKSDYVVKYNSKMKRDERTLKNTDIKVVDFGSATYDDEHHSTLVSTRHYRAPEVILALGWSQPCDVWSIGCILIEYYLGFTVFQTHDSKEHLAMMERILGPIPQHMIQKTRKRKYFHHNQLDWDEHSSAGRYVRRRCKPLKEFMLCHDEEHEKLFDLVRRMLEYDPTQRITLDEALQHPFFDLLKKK
In short: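 25 nM Clk4, 100 uM RS peptide, 1 uM ATP (final); 2 mM MgCl2, 0.5 mM EGTA, 2.5 mM DTT, 0.01% Triton X-100; 1 hr RT. ADP-Glo readout: ATP depletion 45 min, conversion/luciferase 30 min, luminescence.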

[9] = biological target: Cytochrome P450 1A2 (Homo sapiens) (UniProt P05177); test: p450-cyp1a2 (AID 410; calls by dose curve; note: potency is the fitted concentration of half-maximal effect)
In short: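 20nM CYP1A2, 100uM Luciferin-ME (=Km), 100mM KPO4; cpd 10 min RT; +NADPH regen, 60 min RT; stop/detect 20 min; luminescence. Normalized to furafylline 57 uM = full inhibition.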

[10] = biological target: Dual specificity protein kinase CLK4 (Homo sapiens) (UniProt Q9HAZ1); test: qHTS Assay for Inhibitors of CDC-like Kinase 4 (ADP-FP Assay) (AID 1795);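 note: recombinant human CLK4 phosphorylating RS repeat peptide at 1 µM ATP; series mostly up to about 50 µM; nearly all actives have a fitted effect of over 60% in size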
In short: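 Kinase activity was measured as ADP production using Transcreener orange tracer (4 nM) and ADP antibody (1 ug/mL) fluorescence polarization, with ADP calculated from a calibration curve. The 1 h reaction contained 6.25 nM Clk4, 1 uM ATP and 100 uM RS peptide at pH 7.5 with Mg2+.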

[11] = biological target: Cytochrome P450 2D6 (Homo sapiens) (UniProt P10635); test: qHTS Assay for Inhibitors and Substrates of Cytochrome P450 2D6 (AID 891); note: potency is the fitted concentration of half-maximal effect; nearly all actives have a fitted effect of over 60% in size
Chain of Cytochrome P450 2D6 (Homo sapiens) (P10635 whole entry, looked up): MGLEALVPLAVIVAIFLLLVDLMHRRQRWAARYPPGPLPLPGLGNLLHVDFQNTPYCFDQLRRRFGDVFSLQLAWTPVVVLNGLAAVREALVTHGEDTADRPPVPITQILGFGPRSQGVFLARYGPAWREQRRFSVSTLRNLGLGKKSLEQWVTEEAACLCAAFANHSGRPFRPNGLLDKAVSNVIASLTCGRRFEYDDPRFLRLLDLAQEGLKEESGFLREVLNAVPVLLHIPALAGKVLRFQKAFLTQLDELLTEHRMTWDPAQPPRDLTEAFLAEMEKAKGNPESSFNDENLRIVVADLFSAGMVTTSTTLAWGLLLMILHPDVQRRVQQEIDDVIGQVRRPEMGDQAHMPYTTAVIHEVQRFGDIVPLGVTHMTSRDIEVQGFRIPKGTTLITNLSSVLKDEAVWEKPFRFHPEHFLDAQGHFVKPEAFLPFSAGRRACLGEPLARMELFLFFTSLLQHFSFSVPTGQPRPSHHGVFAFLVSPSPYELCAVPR
In short: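 Luminescent read-out of luciferin formed by 5 nM human CYP2D6 demethylating 30 uM Luciferin-ME EGE (Km level) over 60 min at room temperature after NADPH regeneration addition. Data normalized to full inhibition by 1.43 uM quinidine.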

[12] = biological target: Glutathione peroxidase 1 (Homo sapiens) (UniProt P07203); test: Primary qHTS Assay for Inhibitors of Recombinant Selenoprotein Glutathione Peroxidase 1 (GPX1) (AID 1845191); note: nearly all actives have a fitted effect of over 65% in size
Chain of Glutathione peroxidase 1 (Homo sapiens) (P07203 whole entry, looked up): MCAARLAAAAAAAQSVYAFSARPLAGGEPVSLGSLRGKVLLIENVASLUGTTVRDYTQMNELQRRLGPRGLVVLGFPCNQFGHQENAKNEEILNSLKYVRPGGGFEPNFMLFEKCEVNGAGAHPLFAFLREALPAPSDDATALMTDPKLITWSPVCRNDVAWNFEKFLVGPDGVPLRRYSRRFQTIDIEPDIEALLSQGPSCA
In short: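 NADPH consumption tracked by fluorescence at 340/450 nm between t=0 and t=15 min, room temperature. Final mix: 10 nM GPX1, 100 nM glutathione reductase, 1 mM GSH, 0.5 mM NADPH, 0.5 mM cumene hydroperoxide, 0.01% BSA; 30 min compound–enzyme preincubation.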

[13] = biological target: Phospholipid hydroperoxide glutathione peroxidase GPX4 (Homo sapiens) (UniProt P36969); test: Primary qHTS Assay for Inhibitors of Recombinant Selenoprotein Glutathione Peroxidase 4 (GPX4) (AID 1845192); note: nearly all actives have a fitted effect of over 65% in size
Chain of Phospholipid hydroperoxide glutathione peroxidase GPX4 (Homo sapiens) (P36969 whole entry, looked up): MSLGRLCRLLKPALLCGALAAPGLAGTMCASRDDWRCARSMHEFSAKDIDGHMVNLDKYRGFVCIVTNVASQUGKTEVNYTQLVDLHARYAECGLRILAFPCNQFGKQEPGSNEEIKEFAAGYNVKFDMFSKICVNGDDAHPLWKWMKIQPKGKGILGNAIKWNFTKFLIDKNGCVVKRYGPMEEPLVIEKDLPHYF
In short: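 NADPH consumption followed by fluorescence at 340/450 nm, t=0 and after 15 min at room temperature. Reaction started with cumene hydroperoxide (0.5 mM final) after 30 min compound–GPX4 preincubation; final 200 nM GPX4, 100 nM GR, 1 mM GSH, 0.5 mM NADPH.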

[14] = Dual reporter qHTS for antagonist of Pregnane X Receptor (hPXR) against the NCATS DSHEA and TCM libraries: Fluorescence Readout (AID 1920061)
In short: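 Antagonist mode: rifampicin 2 uM final co-added with compounds to hPXR-LucHepG2 cells for 24 h at 37C. Viability by CellTiter-Fluor, Ex/Em 405/540 nm, 1 h; reporter by ONE-Glo luminescence.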

With `C[C@@H]1O[C@@H](OC[C@H]2OC(Oc3c(-c4ccc(O)c(O)c4)oc4cc(O)cc(O)c4c3=O)[C@H](O)[C@@H](O)[C@@H]2O)[C@H](O)[C@H](O)[C@H]1O` (some centres not stated) the Potency [1] was “inactive”, the Potency [2] was “inactive” and the Potency [3] was “inactive”. The Potency [4] was “inactive”.
For `COc1ccc2[nH]cc(CCNc3nc(-c4ccccc4OC)nc4ccccc34)c2c1`, the Potency [5] was 2.51 µM (active), the outcome [6] was “inactive” and the Potency [7] was 5.01 µM (active). The Potency [8] was 35.5 µM (active).
With `Clc1ccccc1-c1ccc2ncnc(NCCN3CCOCC3)c2c1` the Potency [9] was 5.01 µM (active), the Potency [5] was 5.01 µM (active) and the outcome [6] was “inactive”. For the same compound, the Potency [8] was 25.1 µM (active).
With `COc1cccc(-c2nc(NCCN3CCOCC3)c3ccccc3n2)c1` the outcome [6] was “inactive” and the Potency [8] was 15.8 µM (active).
In the case of `COCCn1c(=O)c(CCc2ccccc2)nc2cnc(Oc3ccccc3)nc21`, the Potency [8] is reported as “inactive” and the Potency [10] is reported as “inactive”.
With `COc1ccccc1CNc1cc(-c2cccnc2)ncn1` the Potency [9] was 1 µM (active), the Potency [5] was 0.631 µM (active) and the Potency [11] was 5.01 µM (active). The Potency [8] was 31.6 µM (active).
For `COc1ccccc1CNc1ccnc(-c2cccc(NS(C)(=O)=O)c2)n1`, the Potency [8] was 25.1 µM (active).
With `C=C1C[C@]23CC[C@H]4[C@@](C)(CCC[C@@]4(C)C(=O)O)[C@@H]2CC[C@@]1(O[C@@H]1O[C@H](CO)[C@@H](O)[C@H](O)[C@H]1O[C@@H]1O[C@H](CO)[C@@H](O)[C@H](O)[C@H]1O)C3` the Potency [1] was “inactive”, the Potency [2] was “inactive” and the Potency [3] was “inactive”. For the same compound, the Potency [4] was “inactive”.
For `CC(=O)O[C@H]1[C@H](O[C@H]2CC[C@]34C[C@]35CC[C@]3(C)[C@@H]([C@@]6(C)CC[C@@H](C(C)(C)O)O6)[C@@H](O)C[C@@]3(C)[C@@H]5C[C@H](O[C@@H]3O[C@H](CO)[C@@H](O)[C@H](O)[C@H]3O)[C@H]4C2(C)C)OC[C@@H](O)[C@@H]1O`, the Potency [1] was “inactive”, the Potency [2] was “inactive” and the Potency [3] was “inactive”. The Potency [4] was “inactive”.
In the case of `COCCNc1ncnc2ccc(-c3ccccc3OC)cc12`, the outcome [6] is reported as “inactive”, the Potency [7] is reported as 5.01 µM (active) and the Potency [8] is reported as 10 µM (active).
In the case of `CC(=O)OC1CC2CCC1(C)C2(C)C` (configuration not stated), the Potency [12] is reported as “inactive”, the Potency [13] is reported as “inactive” and the Potency [1] is reported as “inactive”. For the same compound, the Potency [2] was “inactive”, the Potency [3] was “inactive” and the Potency [4] was “inactive”.
In the case of `Cc1ncc(COP(=O)(O)O)c(C)c1O`, the activity change, negative = inhibition [9] is reported as -20.3% [at 11.4 µM], the Potency [12] is reported as “inactive” and the Potency [13] is reported as “inactive”. The Potency [1] was “inactive”, the Potency [3] was 7.08 µM (active) and the outcome [14] was “inactive”.
With `Cc1cnc(CNc2ncnc3ccc(-c4ccccc4C)cc23)cn1` the Potency [5] was 3.98 µM (active), the outcome [6] was “inactive” and the Potency [8] was 25.1 µM (active).
